Experimental data reported in PubChem BioAssay AID488857 (Sanford-Burnham Center for Chemical Genomics, 2010).
Among all 1,400 compounds or so, about 560 (40%) were called active. So high a share suggests a set chosen from earlier hits. The list shows a part of the results. Unmarked numbers belong to inactive results.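 How the source made its calls: active means mean inhibition over duplicate tests at 10 µM above 50%; inactive means the rest.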

Assay: ASC/caspase-1 reporter retest in S. cerevisiae at one dose, specificity check for NALP1 project (AID 488857)
Settings: S. cerevisiae ASC/Caspase-1, beta-galactosidase luminescence, 24 h; at 10 µM; stronger effect = higher value

SMILES | inhibition
CCOC(=O)c1c(C)[nH]c(C)c1C(=O)COC(=O)c1cc2ccccc2cc1O | 55.5% (active)
Fc1ccccc1-c1ccc(/C=N/Nc2nc3ccccc3[nH]2)o1 | 70% (active)
Cc1cc(C)c([C@@H]2C[C@H]3CN(C4CCCC4)C(=O)[C@]34CCCN24)c(-n2cccn2)c1 | 36.2%
c1ccc(COc2ccc(OCCN3CCCCC3)cc2)cc1 | 39.1%
Cc1cccc(/C(N)=N/OC(=O)c2cccc3ccccc23)c1 | 52.9% (active)
CCC(C)c1ccccc1NC(=O)CN1CCN(C/C=C/c2ccccc2)CC1 (stereo unspecified) | 55% (active)
Cn1cc(C(=O)NCc2ccc(F)cc2)c(=O)c2cc(S(=O)(=O)N3CCCCC3)ccc21 | 34.4%
CN(C)CCCN(C(=O)c1ccc2c(c1)CCCC2)c1nc2ccc(Cl)cc2s1 | 63.9% (active)
O=C(Nc1cc(Cl)ccc1-n1cncn1)c1ccc([N+](=O)[O-])s1 | 92% (active)
CN(C)C(CNC(=O)CCCOc1ccccc1)c1ccco1 (stereo unspecified) | 39.1%
O=C(NCc1cccs1)c1csc2ccccc12 | 57.2% (active)
CCOc1ccc(C(=O)NC(=S)Nc2ccccc2N2CCCCC2)cc1[N+](=O)[O-] | 62.5% (active)
O=C1C(Nc2ccccc2)=C/C(=N/S(=O)(=O)c2cccs2)c2ccccc21 | 89.7% (active)
NCCS | 58.8% (active)
CS(=O)(=O)N(CC(=O)Nc1ccccc1Sc1ccccc1)C1CCCCC1 | 19.4%
CCCCCCCCNC(C)C(O)c1ccc(SC(C)C)cc1 (stereo unspecified) | 38.9%
C(=C\c1nc(N2CCCCCC2)c2ccccc2n1)/c1ccccc1 | 85.2% (active)
CCc1ccc(CC(=S)N2CCOCC2)cc1 | 51.4% (active)
CC(=O)N(C1=C(Cl)C(=O)c2ccccc2C1=O)C1CCCCC1 | 50.3% (active)
Nc1nc(-c2ccco2)nn1S(=O)(=O)c1ccccc1 | 21.7%
CCOC(=O)c1ccc(NC(=O)c2nccnc2C(=O)O)cc1 | 38.5%
O=C1C=CC(=O)N1CCNc1ncc(C(F)(F)F)cc1Cl | 44%

SMILES | inhibition
O=C(COC(=O)c1cccs1)Nc1nc(-c2ccccc2)cs1 | 48.2%
COC(=O)c1ccc(Oc2ccc(S(=O)(=O)N3CCCCC3)cc2N)cc1 | 97.8% (active)
CCCOc1ccc(C(=O)c2nc3c(n2O)CCCCC3)cc1 | 52% (active)
Cc1ccc(OC(=S)Nc2ccc(O)cc2)cc1 | 88.4% (active)
O=C(CSc1nnnn1C1CCCCC1)N1c2ccccc2Sc2ccccc21 | 39.5%
O=S(=O)(Cc1cc(Sc2ccccc2)nc(-c2ccccc2)n1)c1ccccc1 | 33.7%
Cc1cc(C)c(S(=O)(=O)Nc2ccc(OCC(=O)O)cc2)c(C)c1 | 29.1%
Brc1cccc(OCCN2CCCCC2)c1 | 49.1%
O=C(c1ccccc1)c1c2c(cc3sc4ccccc4[n+]13)-c1cccc3cccc-2c13 | 46.8%
Cc1ccc(S(=O)(=O)NCc2ccc(C(=O)NCCCN3CCC(Cc4ccccc4)CC3)cc2)cc1 | 20.4%
COc1ccc(Cl)cc1C(=O)O/N=C(\N)c1ccc(Cl)cc1 | 43.9%
Cc1cc(SC#N)cc(C)c1NC(=O)CCl | 25.8%
CC(/C=N/NC(=O)CSc1ccccn1)=C\c1ccc(C(C)C)cc1 | 39%
CCCCCCOc1ccc(N2C(=O)CC(N3CCC(C(=O)OCC)CC3)C2=O)cc1 (stereo unspecified) | 45.4%
COC1=C(N)C(=O)c2nc(-c3nc(C(=O)O)c(C)c(-c4ccc(OC)c(OC)c4O)c3N)ccc2C1=O | 29.4%
Cc1cc(C)cc(C(=O)OCC(=O)NCCNC(=O)COC(=O)c2cc(C)cc(C)c2)c1 | 23.8%
O=C(Nc1cccc(N=Cc2cc(Br)cc(Br)c2O)c1)c1ccco1 | 57% (active)
Cc1cc(N2C(=O)C=CC2=O)c([N+](=O)[O-])cc1C | 3%
COc1ccc(-c2cc(-c3cc(OC)ccc3O)[nH]n2)cc1 | 57.5% (active)
CCn1c(SCC(=O)Nc2ccc3c(c2)OCO3)nnc1-c1cnccn1 | 30.1%
O=C(c1ccc(Cl)c([N+](=O)[O-])c1)N(c1ccccn1)c1ccccn1 | 23.8%
Cc1ccc(/C=N/Nc2ccnc3cc(Cl)ccc23)c(C)c1 | 55% (active)

SMILES | inhibition
CC(C)CC(=O)/C(=C\c1ccc(Cl)cc1Cl)n1cncn1 | 101% (active)
CS(=O)(=O)c1nc(-c2ccco2)cc(C(F)(F)F)n1 | 90.7% (active)
CC(C)Cn1c(CN(Cc2ccccc2)Cc2ccccc2)nc2c1c(=O)n(C)c(=O)n2C | 35.6%
CC(C)N(C)CCOC(=O)c1ccccc1Br | 28.4%
CCCCCCCCCCCCCCCCn1cc[n+](C)c1 | 89.7% (active)
Cc1ccc(S(=O)(=O)N(C)C)cc1NC(=O)Nc1ccccc1F | 24.1%
CC(C)(C#CCN1CCCCC1)OCCOC(c1ccccc1)c1ccccc1 | 30.2%
Cc1ccc2cc3cc(C(=O)NCCCN4CCc5ccccc5C4)oc3nc2c1 | 35%
O=C(Nc1ccc2nc3ccccc3nc2c1)c1ccccc1 | 90.7% (active)
Cc1cccc(NC2=C(Cl)C(=O)OC2NC(=O)c2ccccc2)c1 (stereo unspecified) | 23.1%
O=[N+]([O-])c1ccc2cn(-c3ccccc3)nc2c1 | 41.1%
COC(=O)c1cc(=O)n(-c2c(Cl)cc(C(F)(F)F)cc2Cl)[nH]1 | 34.8%
Cc1ccc2c(c1)c1c3n2CCCNC3CCC1 (stereo unspecified) | 33%
O=C1/C(=C/c2ccco2)Cc2ccccc21 | 48.4%
O=C1/C(=C/c2ccccc2)CCCc2ccccc21 | 72.1% (active)
COc1ccc(/C=C2/CCc3ccccc3C2=O)cc1OC | 61.4% (active)
COc1ccccc1NC(=O)c1ccc(C)s1 | 50.4% (active)
COC(=O)Cn1nc(-c2ccccc2)c2ccccc21 | 99.4% (active)
Cc1ccc(CN(C(=O)CNC(=O)c2cccs2)C(C(=O)NCC2CCCO2)c2ccccc2)cc1 (stereo unspecified) | 38.1%
Cc1ccc(F)cc1NCC(=O)Nc1ccc(Br)cc1 | 41.2%
COc1ccc(-c2csc3ncnc(Oc4cccc5ccc(C)nc45)c23)cc1 | 71.4% (active)
C=C(C)C1Cc2c(C)nn(-c3ccccn3)c2C1 (stereo unspecified) | 36.1%
